High-throughput results (PubChem)
A selection: hits, their analogues and other compounds. The true share with any hit is near 2.7%.
IP6K1 inhibitor = blocks human inositol hexakisphosphate kinase 1; IP6K1 kinase, ADP-Glo luminescence, 2 h; active compounds read low; AID 1645851; Q92551; hit rate 0.81% among 140,000; activity change, % (series mostly up to about 58 µM); in the data active = activity change below about -25%
Target sequence (Q92551 whole entry, looked up): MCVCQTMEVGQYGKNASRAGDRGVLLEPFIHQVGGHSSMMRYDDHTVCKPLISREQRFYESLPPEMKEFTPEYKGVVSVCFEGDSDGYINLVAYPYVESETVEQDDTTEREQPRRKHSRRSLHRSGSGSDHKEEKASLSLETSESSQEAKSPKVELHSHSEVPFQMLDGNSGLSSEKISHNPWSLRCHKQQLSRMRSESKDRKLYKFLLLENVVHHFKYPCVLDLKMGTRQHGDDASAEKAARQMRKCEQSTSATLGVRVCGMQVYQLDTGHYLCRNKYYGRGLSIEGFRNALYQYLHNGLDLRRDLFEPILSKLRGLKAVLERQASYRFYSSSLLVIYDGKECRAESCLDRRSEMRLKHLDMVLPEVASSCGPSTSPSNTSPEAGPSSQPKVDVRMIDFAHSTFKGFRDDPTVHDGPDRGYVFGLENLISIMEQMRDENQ
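ADP-Glo luminescence measures ADP made by human IP6K1 during a 2 h RT reaction with ATP/IP6 (mix at 1.3 mM/130 uM); top library doses 57.5 and 19.1 uM final.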
KDM5B inhibitor = blocks human KDM5B histone demethylase activity | Q9UGL1 | KDM5B demethylase, FDH-coupled NADH fluorescence (FDH is formaldehyde dehydrogenase) | Potency, µM (top dose mostly 57.7 µM), actives largely listed as inhibitors | hit rate 2.6% among 220,000; active = well fitted inhibition curve with a large enough effect; inconclusive = small, poorly fitted or top-dose-only effect; inactive = no such curve, though single readings can be large or run the other way; note: nearly all actives have a fitted effect of over 70% in size
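Compound dilutions met 200 nM (final) KDM5BΔAP for 10 min at room temperature before substrate addition. The substrate mix held 12.5 µM H3K4me3 with cofactors 25 µM α-ketoglutarate and 50 µM Fe²⁺. NADH signal gain over 30 min defined activity.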
Of the large screens only hits and unclear results are named; the others gave an inactive call; ! = not confirmed by another sample.

C=CCNC(=O)N[C@H]1CO[C@H]2[C@@H]1OC[C@@H]2Nc1nccc(-c2ccccc2OC)n1	KDM5B inhibitor 28µM
CCCN(C)c1nccnc1OC1CCN(C(=O)c2ccccc2OC)C1 (configuration not stated)	KDM5B inhibitor 28.2µM
O=C(c1cc(F)cc(F)c1)N1CCC(Oc2ncccc2C(=O)N2CCCCC2)C1 (configuration not stated)	none
O=C(O)CC1(O)C(=O)Nc2cc(Br)ccc21 (configuration not stated)	none (no result: IP6K1 inhibitor)
O=C(c1cccc(Cl)c1)N1CCN(Cc2ccccc2-c2cccnc2)CC1	none (no result: KDM5B inhibitor)
Cc1nnc2ccc(N3CCC(NC(=O)C4CC4)CC3)nn12	none (no result: KDM5B inhibitor)
CCn1cc(CN2CCC3(CC2)CC(C(=O)N2CCOCC2)N(C)C3)c(C)n1 (configuration not stated)	none (no result: KDM5B inhibitor)
COc1cccc(C(=O)N(Cc2cccc(F)c2)C2CCS(=O)(=O)C2)c1 (configuration not stated)	none
CCOC(=O)N1CCN(Cc2nc3cc(NC(=O)c4ccc(OC)cc4)ccc3n2C(C)C)CC1	none
CC(C)n1cc2cc(C(=O)NC3CCCCCC3)sc2c1	KDM5B inhibitor inconclusive
COc1cccc(-c2nc(-c3c(C)noc3C)cc3cc(C)oc23)c1	KDM5B inhibitor 35.5µM
COc1ccc(-c2nc3c(c(=O)[nH]2)CCN(C(=O)CSc2ccccc2)C3)cc1	KDM5B inhibitor inconclusive
CN(CCCOc1ccccc1)CCC(=O)N(CC#N)CC#N	none (no result: IP6K1 inhibitor)
Cc1ccc(C)c(C(=O)NCc2nnc3cc(-c4nc(C(C)C)no4)ccn23)c1	KDM5B inhibitor 14µM
Cn1c(SCc2nc(N)nc(Nc3ccccc3)n2)nnc1C1CC1	none (no result: IP6K1 inhibitor)
COCCc1noc(CNC(=O)c2ccc(-c3ccccc3Cl)o2)n1	KDM5B inhibitor inconclusive
Cc1nc(NCC2CC2)ncc1C(=O)O	KDM5B inhibitor 22µM
Cc1cccc(C(=O)NCc2nnc3c(-c4nc(C(C)C)no4)cccn23)c1	KDM5B inhibitor 28µM
O=C(NC1CCN(Cc2ccccc2)CC1)c1c(OCC2CC2)cc(=O)n2c1CCCCC2	none
Cc1noc(-c2ccn3c(CNC(=O)c4ccoc4)nnc3c2)n1	KDM5B inhibitor 25.1µM
COc1ncccc1-c1cnc2[nH]cc(CC(=O)Nc3ccccn3)c2c1	KDM5B inhibitor 35µM
O=c1c2c(n(Cc3cccnc3)n1CCc1ccccc1)CN(CC1CC1)CC2	KDM5B inhibitor inconclusive
COCCNC(=O)c1cc(C2CC2)nc2c1c(C1CCCN1)nn2-c1ccccc1 (configuration not stated)	none
CN1CC(=O)N(C2CCCNCC2)Cc2c1ncnc2N1CCN(c2ncccn2)CC1 (configuration not stated)	KDM5B inhibitor inconclusive
Fc1ccc(N/N=C/c2ccc(Cl)c(Cl)c2)c(F)c1	none (no result: IP6K1 inhibitor)
COc1ncccc1-c1cnc2[nH]cc(CC(=O)Nc3ccn(C)n3)c2c1	KDM5B inhibitor 32µM
O=C(NCCNc1cccnc1)C1CCC(=O)N(Cc2ccc(Cl)cc2)C1 (configuration not stated)	KDM5B inhibitor 11.2µM
CCC(=O)Nc1cc(C(=O)NCc2ccc(N3CCN(C)CC3)cc2)c2ccc(C)nc2c1	KDM5B inhibitor inconclusive
CCCC(=O)N1CCC(O)(c2ccccc2)[C@H](N2CCCC2)C1 (some centres not stated)	KDM5B inhibitor 10µM
CC(CNC(=O)c1cc2ccccc2s1)N1CCCCC1 (configuration not stated)	none (no result: IP6K1 inhibitor)
Cc1ccc2nc(C3CCN(Cc4ccc(C#N)cc4)CC3)[nH]c(=O)c2c1	KDM5B inhibitor 79µM!
O=C(c1ccc2nnc(-c3ccc(F)cc3)n2c1)N1CCOCC1	none
CCN(CC)c1cc(CCC(=O)O)ccn1	none
COc1ccc2nc(NC(=O)c3cc(=O)c4ccc(C)c(C)c4o3)sc2c1	none (no result: IP6K1 inhibitor)
COc1cccc(-c2cccc(CN3CCCC3C(=O)NCc3ccc(Cl)cc3)c2)c1 (configuration not stated)	none (no result: KDM5B inhibitor)
C[C@]1(CO)[C@H]2Cc3sc(NC(=O)c4c(F)cccc4F)nc3[C@@H](CC(=O)O)[C@]2(C)CC[C@H]1O	none
CCOC(=O)CCCOc1cccn2c(=O)c(-c3cc(C)n(-c4ccccc4C)n3)c(C)nc12	KDM5B inhibitor 32µM
CN(CCNC(=O)c1cn2ccnc(-c3ccccc3)c2n1)C1CCCCC1	KDM5B inhibitor inconclusive
O=C(NCCc1ccc(Cl)cc1)c1cc(Br)cn2ccnc12	KDM5B inhibitor 32µM!
O=S(=O)(c1ccc(Oc2ccc(Br)cc2F)nc1)N1CCCC1	none (no result: IP6K1 inhibitor)
Cc1noc(C)c1-c1cccc(CCOc2cnc3c(ccn3CC(=O)O)c2)c1	KDM5B inhibitor 40µM
CCc1cccc(NC(=O)CSc2ncc(-c3ccc(F)cc3)o2)c1	none (no result: IP6K1 inhibitor)
O=C(Nc1ccc(Cl)cc1Cl)c1ccc2cncn2c1	KDM5B inhibitor 28.2µM
COc1ccccc1-c1ccnc(N[C@H]2CO[C@H]3[C@@H]2OC[C@@H]3NC(=O)NC2CCCCC2)n1	KDM5B inhibitor inconclusive
COc1ccc(NC(=O)c2cccc(NC(=O)c3ccc(Br)o3)c2)cc1	none (no result: IP6K1 inhibitor)
N#Cc1ccc(-c2c(-c3ccccc3)ncn2CCNc2cccnc2)cc1	KDM5B inhibitor 28µM
Cc1nc(CC(=O)NCc2ccc3[nH]c(-c4ccc(F)cc4)c(C)c3c2)cs1	KDM5B inhibitor 32µM
O=C(NCc1ccc(C(=O)N2CCCCC2)cc1)c1cc(=O)[nH]c2ccccc12	none (no result: IP6K1 inhibitor)
Cc1ccc(-c2nc(CCNC(=O)Nc3cc(F)c(N(C)C)c(F)c3)co2)cc1	none (no result: IP6K1 inhibitor)
CCOC(=O)C(C(=O)OCC)C(NC(=O)OC)C(Cl)(Cl)Cl (configuration not stated)	none (no result: IP6K1 inhibitor)
COc1ccc(-c2nc3cc(C)ccc3cc2CN2CCN(C)C(CCO)C2)cc1 (configuration not stated)	KDM5B inhibitor inconclusive
CCc1ccc(CNC(=O)c2cc3n(n2)CC(c2ccc4c(c2)OCO4)OC3)cc1 (configuration not stated)	KDM5B inhibitor 25µM
CC(NC(=O)c1ccc(-c2ccc(N3CCCCCC3)nc2)cc1)c1cccnc1 (configuration not stated)	none
COc1ccc(-c2cc(C(=O)NCC(C)C)c3c(C4CCCN4)nn(C)c3n2)cc1 (configuration not stated)	KDM5B inhibitor 50µM
Cc1cc(C)cc(NC(=O)C2CCCCC2)c1	none (no result: IP6K1 inhibitor)
CCCc1noc(-c2ccn3c(CNC(=O)c4ccc(C)c(F)c4)nnc3c2)n1	KDM5B inhibitor 28.2µM
Fc1ccc(CNCc2cccnc2N2CCN(c3ccccn3)CC2)cc1F	KDM5B inhibitor inconclusive
O=C(O)CC(c1ccc(F)cc1)c1ccc(Cl)cc1 (configuration not stated)	none (no result: IP6K1 inhibitor)
Cc1cc(C(=O)N2CCC3(CC2)c2[nH]c4ccccc4c2CCN3C)n(C)n1	none
CN(C)CCNC(=O)c1nc2nc(-c3ccccc3)c(Cl)cc2n1C	KDM5B inhibitor 39.8µM
CCN(CC)c1cc(CCC(=O)NCc2ccc(N3CCOCC3)cc2)ccn1	KDM5B inhibitor inconclusive
CSc1ccc(C2=NN(C(=O)CCC(=O)O)C(c3ccc4nccnc4c3)C2)cc1 (configuration not stated)	none (no result: IP6K1 inhibitor)
CCc1ccccc1-n1nc(-c2c(C)nc3scc(CC(=O)NCC(C)C)n3c2=O)cc1C	KDM5B inhibitor inconclusive
